Compound activity deposited in PubChem BioAssay by National Center for Advancing Translational Sciences (NCATS).
A selection: hits, their analogues and other compounds. The true share with any hit is near 12%.
JMJD2A Tudor – JMJD2A Tudor domain (human) inhibition | O75164 | AlphaScreen JMJD2A-Tudor / H3K4me3 peptide binding | Potency, µM (titrated, usually from 114 µM), for the others: at the highest dose activity change, negative = inhibition, usual class: inhibitors | 390,000 compounds, 4.4% hits; further: on the % scale 0 is the no-effect control and ±100 the full control effect; nearly all actives have a fitted effect of over 50% in size
BAZ2B inh – inhibitors of human BAZ2B bromodomain; Q9UIF8; AlphaScreen BAZ2B-H3K14Ac peptide displacement; Potency, µM (doses to about 114 µM), without a hit: at the top dose activity change, negative = inhibition, most hits filed as inhibitors; 360,000 compounds, 4.4% hits; AID 504333; further: on the % scale 0 is the no-effect control and ±100 the full control effect; nearly all actives have a fitted effect of over 60% in size
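In this displacement format the biotinylated H3(5-23) peptide acetylated at Lys14 serves as ligand at 50 nM, with BAZ2B at 50 nM in PBS pH 7.4 containing 0.01% Tween-20. Donor and acceptor beads are 10 ug/mL final.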
HP1b binding inh – HP1-beta chromodomain-methylated histone interaction inhibition; AID 540317; Potency, µM (titrated, usually from 114 µM), for the others: at the top dose activity change, negative = inhibition, usual class: inhibitors; P83916; 390,000 compounds, 0.56% hits; AlphaScreen HP1-beta / biotin-H3K9me3 peptide binding; further: nearly all actives have a fitted effect of over 70% in size
Target sequence (P83916 whole entry, looked up): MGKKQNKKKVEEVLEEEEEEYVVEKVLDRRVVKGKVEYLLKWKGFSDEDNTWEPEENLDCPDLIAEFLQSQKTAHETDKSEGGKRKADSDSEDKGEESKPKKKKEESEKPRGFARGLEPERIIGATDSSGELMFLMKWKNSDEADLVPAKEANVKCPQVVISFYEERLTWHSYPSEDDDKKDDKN
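Compound inhibition of the preformed complex between 50 nM HP1-beta and 50 nM biotinylated H3K9me3 peptide was read by AlphaScreen. Buffer was PBS pH 7.4 with 0.01% Tween-20. Incubations ran 30 min at room temperature, with 10 ug/mL donor/acceptor beads.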
TDP1 inh – TDP1 (human) enzyme inhibition | Q9NUW8 | recombinant TDP1, AlphaScreen DNA substrate cleavage | Potency, µM (series often up to 130 µM), inactives show top-dose activity change, negative = inhibition, most hits filed as inhibitors | 350,000 compounds, 0.28% hits; further: on the % scale 0 is the no-effect control and ±100 the full control effect; nearly all actives have a fitted effect of over 40% in size
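Signal: AlphaScreen proximity between streptavidin donor and anti-FITC acceptor beads on intact substrate. Reaction: Tdp1 1 nM, substrate 15 nM final, 5 min RT after 15 min compound preincubation.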
Sfp inh – Sfp phosphopantetheinyl transferase inhibition | Biochemical Sfp PPTase activity, qHTS | Potency, µM, for inactives: largest response in the series, negative = inhibition, hits mostly inhibitors | 310,000 compounds, 3.5% hits;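 further: the enzyme is Sfp with the accession as filed and its product quenches rhodamine fluorescence; 0% = enzyme reaction without inhibitor and -100% = no enzyme wells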
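With Hepes-Na pH 7.6 buffer containing 10 mM MgCl2, Sfp (15 nM) modified BHQ-2-YbbR (12.5 uM) using rhodamine-CoA (5 uM). Two reads 30 minutes apart at 525/598 nm yielded each well's rate.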
G9a inh – G9a (human) methyltransferase inhibition | G9a H3K9 monomethylation, AlphaScreen, 2 h | Potency, µM (titrated, usually from 102 µM), for the others: at the top dose activity, negative = inhibition, hits mostly inhibitors | Q96KQ7 | AID 504332 | 350,000 compounds, 8.8% hits; further: on the % scale 0 is the no-effect control and ±100 the full control effect; nearly all actives have a fitted effect of over 75% in size
Target sequence (Q96KQ7 913-1193 limits assumed): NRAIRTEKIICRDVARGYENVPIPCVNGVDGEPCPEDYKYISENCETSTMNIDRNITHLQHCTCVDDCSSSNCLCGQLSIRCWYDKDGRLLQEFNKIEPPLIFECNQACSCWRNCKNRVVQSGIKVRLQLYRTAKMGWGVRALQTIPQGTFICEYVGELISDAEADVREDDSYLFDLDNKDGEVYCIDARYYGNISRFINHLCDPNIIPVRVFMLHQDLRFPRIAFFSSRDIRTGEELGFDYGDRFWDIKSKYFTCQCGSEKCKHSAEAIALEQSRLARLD
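Step 1: enzyme (final 20 nM) with compound, 15 min RT. Step 2: substrate peptide 500 nM and SAM 20 uM, 2 h RT. Step 3: anti-H3K9me1 antibody and AlphaScreen beads, 10 min, then plate read.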
* = called active by the depositor; ? = inconclusive; nt = no result shown; ! = not active in a repeat; [ ] = dose if it differs, or a comment. The call rests on the fitted dose curve; in most records, active means well fitted curve in the direction sought with a large enough effect; inconclusive means small, poorly fitted or top-dose-only effect, or another doubt; inactive means no such curve, though single readings can be large; an effect the other way counts as inactive or inconclusive. Potency means the concentration at half of the fitted maximal effect.

SMILES	JMJD2A Tudor	BAZ2B inh	HP1b binding inh	TDP1 inh	Sfp inh	G9a inh
CCOC(=O)C1CCCN(C(=O)CSc2ccc(Br)cc2)C1 (configuration not stated)	14.1µM*	14.6%	-12.2%	5.1%	-0.9%	34.0%
CS[C@@H]1SC[C@H]2C(=O)N(C)C(C(C)C)C(=O)OC[C@@H](NC(=O)c3cnc4ccccc4n3)C(=O)N[C@@H](C)C(=O)N(C)[C@H]1C(=O)N(C)C(C(C)C)C(=O)OC[C@@H](NC(=O)c1cnc3ccccc3n1)C(=O)N[C@@H](C)C(=O)N2C (some centres not stated)	nt	nt	nt	8.9%	7.0%	nt
CCNC(=O)NC(=O)C(C)OC(=O)[C@H](C)NS(=O)(=O)c1c(C)c(C)cc(C)c1C (some centres not stated)	14.3%	-18.1%	35.5%	3.1%	27.4%	nt
COc1ccc(CNC(=O)c2ccc(CS(=O)c3ccccc3)o2)cc1 (configuration not stated)	-6.8%	-31.1%	64.6%	3.7%	22.5%	52.1%
Cc1cc(N)ccc1NC(=O)CN1CCOCC1	-18.6%	-17.1%	24.4%	nt	15.5%	41.6%
Cc1nc(C)c(-c2csc(Nc3ncccc3C)n2)s1	-21.3%	1.9%	40.7%	1.2%	-11.6%	nt
COc1ccc(C(C)=O)cc1Cn1nnc(-c2ccccc2Br)n1	-6.2%	56.2µM*	28.2%	nt	8.1%	4.2%
COc1ccc(C(=O)N2CCC[C@@]3(CCN(c4ccccn4)C3)C2)cc1	nt	nt	nt	nt	13.6%	-4.3%[12.7 µM]
COc1ccc(N2CCN(C(c3cccs3)C(C)NS(C)(=O)=O)CC2)cc1 (configuration not stated)	-27.8%	nt	10.1%	4.6%	-4.5%	56.2µM*
O=C(NCc1nc2ccccc2n1Cc1ccccc1Cl)c1ccccc1	-12.1%	-3.3%	17.8%	5.1%	nt	-6.6%[59 µM]
C#CCOCCOCCOCCNc1nc(N2CCN(C(=O)[C@H](CCC(=O)O)n3cc(C(N)CC(C)C)nn3)CC2)nc(N2CCN(C(=O)[C@H](CCC(=O)O)n3cc(C(N)CC(C)C)nn3)CC2)n1 (some centres not stated)	79.4µM*	79.4µM*	22.9%	-5.1%	0.3%	10.0%[12.7 µM]
Clc1cc(Br)ccc1OCCn1ccnc1	3.16µM*	22.4µM*	?	0.0%	-17.2%	8.91µM*
Cc1[nH]c2ccccc2c1NC(=O)CN1CCN(Cc2ccc3c(c2)OCO3)CC1	nt	-6.6%	nt	3.8%	10.2%	56.2µM*
CN(C)CCNC(=O)COc1ccc(Cl)cc1Cl	?	1.4%	16.7%	2.6%	-4.7%	50.1µM*
CC(=O)[C@@H]1[C@H]2[C@H](C(=O)[C@H]3OC[C@@H]2O3)[C@H]2C=Cc3ccccc3N21	nt	nt	nt	nt	44.7µM*	nt
O=[N+]([O-])c1ccc2ncnc(N3CCN(Cc4ccc5c(c4)OCO5)CC3)c2c1	?	39.8µM*	-11.5%	9.2%	0.0%	nt
O=C(Nc1ccc(S(=O)(=O)N2CCCC2)cc1)c1cccnc1Cl	0.0%	9.1%	12.3%	nt	nt	-2.0%
Cc1noc(C)c1NC(=O)N(C)C[C@H]1Oc2ccc(NC(=O)CCN3CCOCC3)cc2C(=O)N([C@H](C)CO)C[C@@H]1C	0.7%	nt	54.9%	0.5%	nt	nt
COCCN(C(=O)COC(=O)Cc1coc2cc3c(cc12)CCC3)c1c(N)n(Cc2ccccc2)c(=O)[nH]c1=O	44.7µM*	50.1µM*	?	12.6µM*	nt	39.8µM*
Cn1nccc1C(=O)Nc1ccc(OC(=O)c2ccnn2C)cc1	-8.0%	-5.6%	32.0%	3.4%	12.5%	1.58µM*
Cc1ccc(Nc2c(-c3c[nH]c4ccccc34)nc3cc(C)ccn23)cc1	25.1µM*	?	?	10.0%	nt	?
CCN1C(=O)[C@H]2[C@H]3[C@H](O)[C@H](O)C/C(=N\OC[C@@H](C)[C@H](OCc4ccccc4)C(C)C)[C@@H]3CC[C@H]2C1=O	nt	-15.4%	nt	2.7%	2.6%	?
O=C(Cn1nc2ccccc2n1)N/N=C/c1cc([N+](=O)[O-])ccc1O	?	11.2µM*	-9.5%	1.2%	6.6%	?
CC1(C)CCCC2(C)C3C(O)CC2(C)C(O)C31 (configuration not stated)	nt	nt	nt	7.2%	17.1%	nt
CN1C(=O)NC(c2ccccc2[N+](=O)[O-])C2=C1CCCC2=O (configuration not stated)	-2.7%	-21.5%	17.2%	nt	-28.4%	44.7µM*
SMILES	JMJD2A Tudor	BAZ2B inh	HP1b binding inh	TDP1 inh	Sfp inh	G9a inh
CCOC(=O)C1CCCN(C(=O)CCc2nnc(-c3ccc(C(C)=O)s3)o2)C1 (configuration not stated)	-15.1%	20.8%[57.1 µM]	46.4%	9.6%	-1.1%	35.5µM*
Cc1ccc(-c2csc(N/N=C/c3ccco3)n2)c(C)c1	-21.1%	-9.5%	?	8.2%	13.5%	-12.1%[59 µM]
NC(=O)C1C2C=CC(C2)C1c1ccccc1 (configuration not stated)	2.8%	nt	19.2%[57 µM]	nt	nt	nt
C/C=C/C1=CC2=CC(=O)C(C)(OC(=O)c3c(C)cc(O)cc3O)C(=O)C2=CO1 (configuration not stated)	nt	nt	nt	-6.9%	-8.9%	nt
CCOc1ccc(CCNC(=O)C2CCCN(c3nnc(C)c4c(C)n(-c5ccccc5)nc34)C2)cc1 (configuration not stated)	-27.2%	-16.5%	34.8%	5.6%	nt	-0.4%[59 µM]
Cc1cccc(NC(=O)C2CCN(S(=O)(=O)c3ccc4c(c3)CCCC(=O)N4)CC2)c1	-3.6%	7.2%[57.1 µM]	27.5%	2.1%	nt	-17.7%[59 µM]
C[C@H]1Cc2c(-c3ccccc3)nc3c(c2CO1)CN(C(=O)c1ccco1)CC3	nt	nt	nt	13.7%[12.3 µM]	7.9%	nt
CC(Oc1ccc(Cl)cc1Cl)C(=O)Nc1ccc(O)cc1 (configuration not stated)	-4.5%[11.4 µM]	50.1µM*	23.3%	0.0%	?	25.1µM*
COCCn1c(SCCN2CCOCC2)nc2c1c(=O)[nH]c(=O)n2C	-21.5%	7.9%	-16.5%	-2.9%	12.6µM*	11.2µM*
CN(C)CCC(=O)c1ccc(Cl)cc1	-7.9%[57.1 µM]	-2.6%	17.5%	-1.9%	-3.5%	6.31µM*
CCN(CC)S(=O)(=O)c1ccc(C(=O)NCCOC(=O)c2ccc(F)cc2F)cc1	7.1%	1.1%	51.1%	nt	4.8%	6.9%
COc1ccc(O)c(/C=N/NC(=S)Nc2cccnc2)c1	25.1µM*	nt	10.1%	2.7%	-5.7%	?
COc1ccc(CN2CCN(Cc3cccc(F)c3)CC2)cc1OC	3.16µM*	22.4µM*	?	nt	?	-10.7%[2.33 µM]
COc1ccc(S(=O)(=O)NNC(=O)C2CC(c3cccnc3)=NO2)cc1 (configuration not stated)	3.7%	-12.7%	35.3%	-1.2%	16.8%	?
CCOC(=O)CNC(=S)N(Cc1ccco1)Cc1ccccc1Cl	-23.3%	-2.6%	-9.0%	nt	-2.4%	?
Cc1cc(C)c(C)c(OCCn2ccnc2)c1	-24.8%	-38.8%	41.5%	7.3%	-6.7%	?
Cn1cccc1/C=N/n1c(-c2ccccc2)n[nH]c1=S	3.55µM*	?	?	7.3%	1.5%	2.1%[0.501 µM]
O=C1CCC(C(=O)OCC(=O)N2N=C3/C(=C\c4ccccc4)CCCC3C2c2ccccc2)N1 (configuration not stated)	?	nt	4.8%	nt	nt	nt
O=c1c2ccccc2nc(COc2ccccc2)n1/N=C/c1ccco1	-19.4%	-4.2%	9.0%	-3.1%	-15.9%	3.1%
CCOC(=O)C1CCN(C(=O)c2cc3ccc4ccc(C)[nH]c4c3n2)CC1	-20.1%	2.6%[57.1 µM]	-1.9%	3.2%	nt	14.1µM*
COc1ccc(-c2nc(N3CCN(S(=O)(=O)c4ccc(C)cc4)CC3)c3ccccc3n2)cc1	-27.4%	nt	6.2%	3.2%	nt	nt
